These results are taken from PubChem BioAssay (NCI).

Compounds without any hit were thinned out: in the full panel of roughly 83,000, 20% have a hit.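 In brief: 96-well plates, 48 h treatment, single concentration, percent growth endpoint.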 A number with no mark means an inactive call. Calls of active or inactive are those of the source.

This assay relates to HT29 colon. The assay is described as follows: NCI-60 one-dose screen, 48 h (100 = growth as untreated, 0 = no growth, -100 = all killed). Conditions: 10 µM unless noted. As for the experimental part:
Growth inhibition of the HT29 human tumor cell line is measured as a screen for anti-cancer activity. Cells are grown in 96 well plates and exposed to the test compound for 48 hours. Compounds are tested at a single concentration, which is 10^-5 M for most compounds. The reported endpoint is percent growth (GI% or GIPRCNT), where numbers from 0 - 100% represent growth inhibition, and numbers from -100% - 0 represent cell death. For example, a value of 40 represents 60% growth inhibition. A value of 0 means no net growth occurred over the course of the experiment. A value of -40 indicates 40% of cells at the beginning of the experiment died by the end of the experiment. A value of -100 means all cells are dead at the end of the experiment.
NCI-60 Human Tumor Cell Lines Screen was performed using the standard one-dose NCI protocol, which is described in more detail at https://dtp.cancer.gov/discovery_development/nci-60/default.htm.
Compounds with GIPRCNT values below 10 were considered active. Activity score was based on GIPRCNT using the following formula: […]
Score is 0 for GIPRCNT values of 100 or above, 50 for GIPRCNT values of 0, and 100 for GIPRCNT values of -100.
In the case of `Cc1c(Cl)cccc1NC(=O)c1sc2nc3c(cc2c1N)CCCC3`, the growth is 8.28% (active). Next, `COc1cccc(C2C3=C(COC3=O)N(CCO)c3cc4c(cc32)OCCO4)c1` (stereo not given): -30.7% (active); `Oc1cccc(-c2nc(-c3n[nH]c(=S)n3-c3ccccc3)cc3c2[nH]c2ccccc23)c1`: 6.61% (active). As to `CC(=O)O[C@H]1C[C@@]2(C)[C@@H](C[C@@H](O)[C@H]3[C@@]4(C)CC[C@H](N5CCCC5)[C@@H](C)[C@@H]4CC[C@@]32C)/C1=C(\CCC=C(C)C)C(=O)O`, the growth is 103%. Next, `CCC(=C(c1ccc(OCCN(CC)CC)cc1)c1ccc(OCCN(CC)CC)cc1)c1ccc(Cl)cc1`: -68% (active); `O=C(c1ccccc1)[C@@H](c1ccccc1)[C@]1(O)C(=O)Nc2ccccc21`: 101%. On to `O=C(CNc1ncco1)Nc1ccc(S(=O)(=O)c2ccc(NC(=O)CNc3ncco3)cc2)cc1`, for which the growth is -93.2% (active). To `O=C(Nc1cccc2c1C(=O)c1cccc(NC(=O)c3ccc(C(=O)Nc4cccc5c4C(=O)c4cccc(NC(=O)c6ccccc6)c4C5=O)cc3)c1C2=O)c1ccccc1` belongs 112%. To `CCOC(=O)C1=CCC(n2cc(F)c(=O)[nH]c2=O)O1` (stereo not given) belongs 105%; to `Cc1ccc(-c2nn(CC(=O)N3CCOCC3)c(N)c2C#N)cc1`, 112%; to `COc1cc(C(=O)n2nc(NCCCc3ccccc3)c3cc(N)ccc32)cc(OC)c1OC`, 91.8%. Next, `CNC(=O)c1cc(Oc2cccc3nc(NC(=O)Nc4ccc(F)cc4F)ccc23)ccn1`: 35.9%; `O=C(Nc1ccc(Cl)cc1)C1=NCCCCN1`: 89.6%. `O=C(Nc1cccc(Cl)c1)Oc1c(Cl)c(Cl)c(Cl)c(Cl)c1Cl`: the growth was 96.3%. To `CC/C(=C(/c1ccc(Cl)cc1)c1ccc(OCCN(CC)CC)cc1)c1ccc(OC)cc1` belongs -3.6% (active). Take `CCOC(=O)c1c(NC(=S)Nc2ccc([N+](=O)[O-])cc2)sc2c1CCCCC2`: the growth is 105%.

Take `C=C(C[n+]1ccccc1)[C@@H]1CC[C@]2(C(=O)OC)CC[C@]3(C)[C@H](CC[C@@H]4[C@@]5(C)CCC(=O)C(C)(C)[C@@H]5CC[C@]43C)[C@@H]12`: the growth is 78%. Regarding `O=C(/C=C/c1ccco1)c1ccc(Nc2ccnc3cc(Cl)ccc23)cc1`, the growth was 23.4%. To `CNC(=O)c1cc(Oc2ccc3nc(NC(=O)c4cc(C(F)(F)F)cc(C(F)(F)F)c4)sc3c2)ccn1` belongs 31.5%. To `O=S(=O)(c1ccc(NCSc2nc3ccccc3s2)cc1)c1ccc(NCSc2nc3ccccc3s2)cc1` belongs 87.8%; to `CCOC(=O)/C(=C\c1ccccc1Cl)P(=O)(OCC)OCC`, 34.7%; to `C#CCOc1ccc(C2=NN(C)C3N=C(Cl)c4ncn(C)c4N23)cc1OCC#C` (stereo not given), 103%. In the case of `O=C(Nc1ccc2[nH]ncc2c1)c1csc(Nc2ccccc2)n1`, the growth was 11.8%. To `O=C1Nc2ccccc2/C1=C/c1cccn1CCCCCCn1c2ccccc2c(=O)c2ccccc21` belongs 92.9%; to `c1ccc(-c2nc(N3CCNCC3)c3oc(-c4ccccc4)nc3n2)cc1`, -26.2% (active). In the case of `O=C(Nc1ncc(Cc2ccccc2)s1)c1ccc2c(c1)OCCO2`, the growth was 4.31% (active). Turning to `COCCn1cc(-c2nc(-c3cc4cccnc4n3C)cs2)c2cc(OC)ccc21`, the growth was 48.2%.

`Cc1c(C(=O)C(SC(=S)N2CCOCC2)SC(=S)N2CCOCC2)nnn1-c1ccc([N+](=O)[O-])cc1`: the growth was 92.3%.

For `COc1ccc(Cn2cc(C(=O)N=Nc3c(O)[nH]c4ccc(Br)cc34)nn2)cc1`, the growth was 88.5%. Next, `C=C1/C(=C\C=C2/CCC[C@]3(C)[C@@H]([C@H](C)CCCC(C)(C)O)CC[C@@H]23)C[C@@H](OC(=O)CBr)C[C@@H]1O`: 39.2%; `COc1nc2ccccc2cc1/C=[N+](\[O-])c1ccccc1`: 70%; `COc1cccc2cc(N(C)c3nc(C)nc4c3CCC4)ccc12`: 2.44% (active).

Consider `[2H]C([2H])([2H])Oc1ccc(/C=C/C(=O)/C=C(O)/C=C/c2ccc(OC([2H])([2H])[2H])c(OC([2H])([2H])[2H])c2)cc1OC([2H])([2H])[2H]`, for which the growth is 10.7%. Turning to `COc1ccc(/C=N\NC(=O)c2ccc3nc(-c4ccc(Cl)cc4)[nH]c3c2)cc1`, the growth was 21.9%. Next, `FC(F)(F)c1cc(N2CCCCC2)nc(NCCCNc2ccnc3cc(Cl)ccc23)n1`: 26.8%.

Consider `O=c1[nH]c(CN2CCN(c3ccccc3)CC2)nc2c(Br)cc(Br)cc12`, for which the growth is 105%. Regarding `CCCS(=O)(=O)Nc1cccc(Nc2ncnc3cc(NC(=O)CCl)ccc23)c1Cl`, the growth is -63.4% (active). To `CN(Cc1ccccc1)c1nc(Cl)c(C2CC(c3ccc(Cl)cc3)=NN2c2cc(Cl)cc(Cl)c2)s1` (stereo not given) belongs 92.9%. To `CCOC(=O)c1c2c(n3ccc(NC(=O)CCN4CCCC4)cc13)C(=O)c1ncccc1C2=O` belongs -52.8% (active). Turning to `CN(C)CC1C(=O)O[C@H]2[C@H]1CC/C(COC(=O)NCc1ccc(Cn3c(=O)sn(CCCI)c3=O)cc1)=C\CC[C@@]1(C)O[C@@H]21` (stereo not given in full), the growth is -80.4% (active).
